Sampled rows, rich in hits. Any-hit rate of the full collection: about 3.1%.
FadD28 FP inh: inhibitors of FadD28 bisubstrate probe binding, primary screen, biochemical, fluorescence polarization, single point; hit rate 0.22% among 360,000; AID 588549, 2011; Mycobacterium tuberculosis FadD28 fatty-acid-AMP ligase; inhibition, % at 12.5 µM; in the data active means inhibition above about 8.5%, passing the limit was not always enough
GDH-TPI inh: GDH-TPI coupling enzyme inhibitors, primary screen, artefact control for M. tuberculosis FBA inhibitor project, biochemical, absorbance, full deck | GDH-TPI coupled enzyme counterscreen, NADH absorbance | inhibition, % at 4.8 µM | hit rate 1.2% among 360,000 | AID 588335, 2011; in the data active means inhibition above about 30%;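 further: 0% = DMSO wells and 100% = wells lacking the enzyme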
Mtb FBA inh: Mtb FBA enzyme inhibitors, primary screen, biochemical, fluorescence, strain H37Rv | Fructose-bisphosphate aldolase (Mycobacterium tuberculosis (strain ATCC 25618 / H37Rv)), … | purified M. tuberculosis FBA, fluorescence read-out | inhibition, % at 1 µM | hit rate 2.3% among 360,000 | AID 588726, 2011; in the data active means inhibition above about 27%;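 further: 0% = vehicle and 100% = reference inhibitor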
Target sequence (P9WQA3 whole entry, looked up): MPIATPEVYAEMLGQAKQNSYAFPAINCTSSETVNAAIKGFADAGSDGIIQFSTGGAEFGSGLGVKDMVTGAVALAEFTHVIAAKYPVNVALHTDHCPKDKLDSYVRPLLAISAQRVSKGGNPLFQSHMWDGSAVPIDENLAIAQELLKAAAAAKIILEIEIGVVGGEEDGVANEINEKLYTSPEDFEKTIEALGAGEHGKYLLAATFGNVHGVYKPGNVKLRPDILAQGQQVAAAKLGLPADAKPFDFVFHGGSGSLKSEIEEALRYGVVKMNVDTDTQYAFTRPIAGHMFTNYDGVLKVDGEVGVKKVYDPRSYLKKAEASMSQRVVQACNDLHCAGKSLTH
Mtb BioA inh: M. tuberculosis BioA enzyme inhibitors, primary screen, biochemical, plate reader, single point, HTS; 7,8-diaminopelargonic acid synthase BioA (Mycobacterium tuberculosis); purified M. tuberculosis BioA enzyme; inhibition, % at 9.99 µM; hit rate 0.096% among 360,000; AID 602481, 2012; in the data active means inhibition above about 40%
SARS 3CLpro inh-1: SARS-CoV 3CLpro protease inhibitors, primary screen, biochemical, quenched FRET; hit rate 0.14% among 290,000; inhibition, % at 6 µM; Replicase polyprotein 1ab (Severe acute respiratory syndrome coronavirus), P0C6X7; recombinant SARS-CoV 3CLpro, quenched FRET peptide cleavage; in the data active means inhibition above about 12%
SARS 3CLpro inh-2: confirmation of SARS coronavirus 3C-like protease inhibitors, retest, confirmation, biochemical; shares compounds with SARS 3CLpro inh-1; hit rate 36% among 380; inhibition, % at 6 µM; QFRET protease activity assay, 3CLpro; in the data active means inhibition above about 13%
The depositor's hits bear a star; nt = no result given.

SMILES	FadD28 FP inh	GDH-TPI inh	Mtb FBA inh	Mtb BioA inh	SARS 3CLpro inh-1	SARS 3CLpro inh-2
Cc1c(OCC(=O)N[C@@H](Cc2c[nH]c3ccccc23)C(=O)O)ccc2c1oc(=O)c1ccccc12	-5	-12	7	2	14*	9
FC(F)(F)c1cccc(NC(=S)NNC(=S)NCc2ccccc2)c1	1	23	-2	-2	14*	2
Fc1cccc2sc(Nc3nc4c(F)cccc4s3)nc12	0	17	16	nt	8	nt
CC(C)CNS(=O)(=O)c1ccc(CCC(=O)Nc2cc(Cl)ccc2Oc2ccccc2)cc1	-6	3	-3	-3	12*	1
CN1C(=O)c2ccccc2NC(=O)[C@]12O[C@@H]2c1cccc(O)c1	-2	-2	0	-4	nt	nt
CCC(=O)N[C@@H]1CC[C@@H](CCn2cc(-c3cccc(OC)c3)nn2)O[C@H]1CO	nt	nt	nt	0	nt	nt
CSc1nsc(NC(=O)OCc2ccc(Cl)cc2)n1	0	4	-3	1	13*	3
C[C@H]1CN([C@@H](C)CO)C(=O)c2c(c3ccccc3n2C)-c2ccccc2CO[C@@H]1CN(C)CC1CC1	nt	nt	nt	0	nt	nt
O=C(O)c1c2cc(Br)ccc2nc2[nH]c(=O)[nH]c(=O)c12	1	11	9	3	nt	nt
CN1C(=O)c2cc(NC(=O)C3CCCCC3)ccc2OC[C@H]2O[C@H](CC(=O)NC3CCCC3)CC[C@H]21	nt	nt	nt	-3	nt	nt
CC[C@@]12C(=O)N(c3cccc(F)c3)C(=O)N1[C@H](c1ccc(F)cc1)[C@@H]1C(=O)N(C3CCCCC3)C(=O)[C@@H]12	-6	-3	-3	0	16*	8
COc1cc(NC(=O)C2CC(c3cccc(Br)c3)=NO2)cc(OC)c1OC (stereo not given)	0	4	1	0	13*	2
COC(=O)CC1COc2ccccc2N1C(=O)/C=C/c1ccccc1 (stereo not given)	0	11	0	1	46*	-1
Cc1ccccc1Nc1nnc(SCC(=O)Nc2ncc(C(F)(F)F)cc2Cl)s1	-2	8	3	nt	20*	-4
Cc1ccc(C(=O)NNC(=O)c2ccc(NS(=O)(=O)c3cccs3)cc2)s1	2	7	-1	1	nt	nt
CC1CCN(Cc2cc(=O)oc3cc4c(cc23)CCCC4)CC1	-1	-3	5	0	-3	nt
CCCC1=NN2C(=N)/C(=C\c3cc(C)n(Cc4ccccc4)c3C)C(=O)N=C2S1	-1	17	5	-1	3	nt
Cc1cccc(Nc2nnc(SCC(=O)Nc3ncc(C(F)(F)F)cc3Cl)s2)c1C	-2	1	-1	0	13*	3
O=C(O)c1cccc(NC(=S)NC(=O)C(c2ccccc2)c2ccccc2)c1	-16	16	0	0	14*	8
COc1ccc(Nc2oc(COc3ccc(C)cc3)nc2C#N)cc1	1	1	1	1	13*	0
CS(=O)(=O)Nc1ccccc1C(=O)OCC(=O)NCc1cccs1	1	12	3	nt	nt	nt
COc1cccc(CNC(=S)Nc2ccc3c(c2)c(=O)n(C)n3C)c1	1	15	26	0	nt	nt
CCN(CC)C(=O)C1CCCN(C(=S)Nc2cccc3ccccc23)C1 (stereo not given)	-5	7	21	nt	-7	nt
COc1ccc(/C(N)=N/OC(=O)CSc2ccccc2)cc1OC	0	-1	4	-3	13*	-1
CC(C)c1ccc(S(=O)(=O)Nc2ccc(SC(F)F)cc2)cc1	-6	-5	-3	nt	13*	5
SMILES	FadD28 FP inh	GDH-TPI inh	Mtb FBA inh	Mtb BioA inh	SARS 3CLpro inh-1	SARS 3CLpro inh-2
O=C(C[C@H]1CC[C@H]2[C@@H](COC[C@@H](O)CN2Cc2cccc(C(F)(F)F)c2)O1)NCc1ccc(F)cc1	nt	nt	nt	-1	nt	nt
CCc1ccc(NC(=O)C2CCCN(S(=O)(=O)c3ccc4[nH]c(=O)ccc4c3)C2)cc1 (stereo not given)	-1	13	0	-1	13*	1
O=C(Oc1cccnc1)c1ccccc1[N+](=O)[O-]	-1	3	-4	nt	20*	51*
CO[C@H]1CN(C)C(=O)c2cc(NS(C)(=O)=O)ccc2OC[C@@H](C)N(C(=O)C2CCC2)C[C@@H]1C	nt	nt	nt	-2	nt	nt
O=C(OCC(=O)N1c2ccccc2Sc2ccccc21)c1cccnc1	-4	-1	2	nt	21*	22*
Cc1cc(C)n(C(=O)c2ccc(C)c(Br)c2)n1	0	-3	1	1	14*	13*
COc1cc(C2CC(c3cccs3)=NN2C(=O)CCl)ccc1OC(F)F (stereo not given)	-2	9	7	-14	56*	74*
NS(=O)(=O)c1cccc(NC(=O)CSc2nnc(C3CC3)n2-c2ccccc2)c1	0	-3	2	nt	nt	nt
C[C@@H]1CN([C@@H](C)CO)S(=O)(=O)c2ccc(C3=CCCCC3)cc2O[C@@H]1CN(C)S(=O)(=O)c1cn(C)cn1	nt	nt	nt	3	nt	nt
COc1cc2ccc(=O)oc2c(O)c1OCC=C(C)C	2	14	2	1	0	nt
CC(NC(=O)CCl)c1ccc(Cl)c(Cl)c1 (stereo not given)	-4	5	-1	nt	20*	40*
O=C1CC(N2CCN(C/C=C/c3ccccc3)CC2)C(=O)N1Cc1cccs1 (stereo not given)	-4	-4	0	0	16*	-2
CC1(C)Cc2c(sc3nc(-c4cc5ccccc5o4)n(N)c(=O)c23)CO1	-4	13	1	-3	13*	-5
COc1ccc(C2CC(c3cccs3)=NN2C(=O)c2ccccc2)cc1OC (stereo not given)	-2	6	-2	0	-3	nt
Cc1ccc(S(=O)(=O)N(C)C[C@@H]2OCCCC[C@@H](C)Oc3ccc(NC(=O)Nc4ccccc4)cc3C(=O)N([C@H](C)CO)C[C@H]2C)cc1	nt	nt	nt	1	nt	nt
CCc1ccc(NC(=S)/N=C(\N)Nc2nc(C)c3cc(CC)ccc3n2)cc1	-3	4	2	nt	-8	nt
CCOc1ccc2nc(SCC3CC3(Cl)Cl)[nH]c2c1 (stereo not given)	-3	5	-2	nt	-1	nt
O=C(CSc1ncnc2scc(-c3ccccc3)c12)Nc1ccc(C(=O)O)cc1	-9	-4	2	14	13*	6
COc1ccccc1C(=O)Nc1nc2cc3c(cc2s1)OCCO3	-3	4	9	-3	1	nt
C[C@@H]1CCCCO[C@@H](CN(C)S(C)(=O)=O)[C@H](C)CN([C@H](C)CO)C(=O)c2cc(NS(C)(=O)=O)ccc2O1	nt	nt	nt	-2	nt	nt
COc1ccc(/C=N/NC(=O)Cn2nnc3ccccc32)cc1OC	-1	7	1	nt	12*	16*
